# Experimental data published in the OligoGym collection.
# Biological target: ELF2
# Assay: pooled miR-30 sensor sort-seq; sequence = guide strand
# Settings: shRNA
# Also: reference of the scale not given here.
row,Sequence,sensor-assay potency score (higher = more potent)
1,TGATTTTCTACTCCATTGCTGG,-0.423
2,TATCCTTGAACTGATATACAAG,-1.19
3,TTTCACATCATGTTCTTGCTTT,0.568
4,TTTCACTTTTGTCATCATCTAT,-0.516
5,ATCATCATAAACCAGAACCTGG,-0.854
6,TTGATTTTCTACTCCATTGCTG,0.197
7,TGATATTCACAACTCTAGCTAC,-0.607
8,TAGATCTAAAAGAAACTCCCAC,0.171
9,TTTGTCTGCAGTTGACACTGTG,0.266
10,TTCTTCTGCCACATCTTGCATC,-0.811

# Biological target: EMD
# Assay: as above
# Settings: shRNA
row,Sequence,sensor-assay potency score (higher = more potent)
1,TCGTACTCGAAGATCTTCTTCT,0.284
2,AATGAAGTCACTGACTGGCGGA,-0.824
3,ATCTTCTTCTCGTAAAGCCTAC,-1.02
4,TAGTCGTCATTGTAGCCCTTGC,-0.858
5,TATCCTTGCACTCCTCTTCAGA,-0.66
6,TAGGATAATAGGACAGGTCCAG,-0.423
7,TGGTGAAGTAGCTCTCTTCATA,-1.46
8,TAATAGGACAGGTCCAGGGAGC,-1.25
9,AAGATCGTCATCATGCACCTGG,0.638
10,TTCTTCTCGTAAAGCCTACGAG,-0.852
11,AAAGCCTACGAGTTGATCCTAC,-0.00514
12,TTCCCTATCCTTGCACTCCTCT,-0.239
13,TACTCGAAGATCTTCTTCTCGT,-0.0297
14,AAGAAGACAAAAGATCGTCATC,-1.25
15,TACATATCTGCATCCCCTCTAG,-0.434
16,TAGTAGTCGTCATTGTAGCCCT,-0.272
17,TACGAGTTGATCCTACTACAGG,-1.33
18,TGCTCTGGTAGAGTAAAGCGTC,-0.878
19,TCGAAGATCTTCTTCTCGTAAA,-1.01
20,ATCGTCATCATGCACCTGGTGA,-0.488
21,TAGTGCGTGATGCTCTGGTAGG,-0.899
22,TCTGGTAGAGTAAAGCGTCCTC,0.201
23,TAGCTCTCTTCATAGTAGTCGT,-0.538
24,TAAAGCGTCCTCTTTCTTGGGA,0.267

# Biological target: EMILIN2
# Assay: as above
# Settings: shRNA
row,Sequence,sensor-assay potency score (higher = more potent)
1,TTCTCCGTCACATTGATCCTTG,-0.623
2,ATAGTCATCACACTGCTGCTGG,0.195
3,TTGACCAATGTCACCATTCTTT,-0.477
4,TTTATTGACACTCCCTGTCTTT,-0.458
5,TTTCTGATCAACAAGCTGCTTC,0.352
6,TAGGTCTGAAGTTCACTCGATA,-0.326
